From PubChem BioAssay (EPA / NIEHS)
The source made the active and inactive calls. The calls were made as follows: active = hit-call score of the fitted dose curve at least 0.9, where 1 is the maximum; inactive = score below 0.9.

How the values were obtained:
[1] = read-out: Matrix Metallopeptidase 9 (MMP9), MMP9 (gene 4318); test: BSK_KF3CT_MMP9: BioMAP Diversity Plus: KF3CT Assay for Matrix Metallopeptidase 9 (MMP9) Biomarker Activity (AID 2283074); details: primary human keratinocytes with fibroblasts; actives raise or lower the signal
Outline: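 MMP-9 quantified by ELISA after 24 h chemical treatment of primary human skin keratinocyte/fibroblast co-cultures; gain or loss fitted against DMSO, with parallel SRB staining (0.1% SRB, 560 nm) for overt cytotoxicity.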

[2] = read-out: urokinase plasminogen activator (uPA), PLAU (gene 5328); test: BSK_KF3CT_uPA: BioMAP Diversity Plus: KF3CT Assay for urokinase plasminogen activator (uPA) Biomarker Activity (AID 2283075); details: primary human keratinocytes with fibroblasts; actives raise or lower the signal
Outline: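 ELISA read-out of uPA 24 h after dosing human skin keratinocytes co-cultured with foreskin fibroblasts. Signal change fitted both ways relative to DMSO; sulforhodamine B on parallel cultures marks overt cytotoxicity.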

CD40, CD40 (gene 958) [3] = test: BSK_LPS_CD40: BioMAP Diversity Plus: LPS Assay for CD40 Biomarker Activity (AID 2283076); details: primary human HUVEC with PBMC; actives raise or lower the signal
Outline: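 Using a multiplexed primary human co-culture (umbilical vein endothelium plus PBMC), CD40 was read by ELISA 24 h after dosing, with cytotoxicity tracked by sulforhodamine B staining of parallel cultures and activity fitted bidirectionally versus DMSO.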

[4] = read-out: E-selectin (Homo sapiens) (UniProt P16581); test: BSK_LPS_Eselectin: BioMAP Diversity Plus: LPS Assay for Eselectin Biomarker Activity (AID 2283077); details: primary human HUVEC with PBMC; actives raise or lower the signal
Outline: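 Dose chemical onto LPS-driven HUVEC/PBMC co-culture; after 24 h, run ELISA for E-selectin; fit up- and down-going responses relative to DMSO control.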

[5] = read-out: Interleukin-8 (IL8), CXCL8 (gene 3576); test: BSK_LPS_IL8: BioMAP Diversity Plus: LPS Assay for Interleukin-8 (IL8) Biomarker Activity (AID 2283078); details: primary human HUVEC with PBMC; actives raise or lower the signal
Outline: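 In this LPS system, chemical-treated human umbilical vein endothelium/PBMC co-cultures were harvested at 24 h for IL-8 ELISA.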

[6] = BSK_LPS_SRB: Viability Assessment in the BioMAP Diversity Plus: LPS Assay (AID 2283079); details: primary human HUVEC with PBMC;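 also: total protein by sulforhodamine B absorbance as a cytotoxicity measure; measured one day after compound addition; fitted in both directions against DMSO so loss or gain of signal counts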
Outline: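 Cytotoxicity endpoint in human endothelial–PBMC co-culture: 24 h exposure, then SRB (0.1%) staining, 560 nm read.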

[7] = read-out: Interleukin-1 alpha (IL1a), IL1A (gene 3552); test: BSK_LPS_IL1a: BioMAP Diversity Plus: LPS Assay for Interleukin-1 alpha (IL1a) Biomarker Activity (AID 2283080); details: primary human HUVEC with PBMC; actives raise or lower the signal
Outline: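 Primary human HUVEC and PBMC co-culture stimulated with LPS is dosed and harvested at 24 h. Both increases and decreases in ELISA-measured IL-1a are scored relative to DMSO.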

[8] = read-out: Monocyte Chemoattractant Protein-1 (MCP1), CCL2 (gene 6347); test: BSK_LPS_MCP1: BioMAP Diversity Plus: LPS Assay for Monocyte Chemoattractant Protein-1 (MCP1) Biomarker Activity (AID 2283081); details: primary human HUVEC with PBMC; actives raise or lower the signal
Outline: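 Values derive from bidirectional fitting against DMSO of ELISA-measured MCP-1 in a human primary endothelial and mononuclear cell co-culture, 24 h after chemical addition under LPS activation.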

[9] = BSK_LPS_PGE2: BioMAP Diversity Plus: LPS Assay for Prostaglandin E2 (PGE2) Biomarker Activity (AID 2283082); details: primary human HUVEC with PBMC; actives raise or lower the signal
Outline: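 Primary human endothelial cells and blood mononuclear cells, co-cultured with LPS, receive test chemical; PGE2 ELISA follows at 24 h, with SRB-stained parallel cultures flagging cytotoxicity.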

[10] = read-out: Macrophage colony-stimulating factor (MCSF), CSF1 (gene 1435); test: BSK_LPS_MCSF: BioMAP Diversity Plus: LPS Assay for Macrophage colony-stimulating factor (MCSF) Biomarker Activity (AID 2283083); details: primary human HUVEC with PBMC; actives raise or lower the signal
Outline: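 Bidirectional fit versus DMSO of ELISA-measured M-CSF in co-cultured human umbilical vein endothelial cells and PBMC, sampled 24 h after dosing.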

[11] = read-out: Tissue Factor, F3 (gene 2152); test: BSK_LPS_TissueFactor: BioMAP Diversity Plus: LPS Assay for Tissue Factor Biomarker Activity (AID 2283084); details: primary human HUVEC with PBMC; actives raise or lower the signal
Outline: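 Read-out: CD142 ELISA, 24 h. System: LPS-driven human endothelial/PBMC co-culture. Analysis: up- or down-signal fitted against DMSO.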

[12] = read-out: Tumor necrosis factor (Homo sapiens) (UniProt P01375); test: BSK_LPS_TNFa: BioMAP Diversity Plus: LPS Assay for Tumour Necrosis Factor alpha (TNFa) Biomarker Activity (AID 2283085); details: primary human HUVEC with PBMC; actives raise or lower the signal
Outline: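 ELISA-based TNFa endpoint in a human endothelial–PBMC co-culture sampled 24 h post-exposure. Curves were fitted in both directions using DMSO as baseline of activity.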

[13] = read-out: Vascular cell adhesion molecule 1 (VCAM1), VCAM1 (gene 7412); test: BSK_LPS_VCAM1: BioMAP Diversity Plus: LPS Assay for Vascular cell adhesion molecule 1 (VCAM1) Biomarker Activity (AID 2283086); details: primary human HUVEC with PBMC; actives raise or lower the signal
Outline: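 Measured by ELISA: VCAM-1 in LPS-activated HUVEC/PBMC co-cultures 24 h after treatment. Values reflect bidirectional fitting with DMSO as baseline.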

CD38, CD38 (gene 952) = test: BSK_SAg_CD38: BioMAP Diversity Plus: SAg Assay for CD38 Biomarker Activity (AID 2283087); details: primary human HUVEC with PBMC; actives raise or lower the signal
Outline: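 Measures CD38 on a human endothelial/PBMC co-culture driven by SEB and TSST-1, 24 h after compound exposure, using ELISA with fluorescence detection; DMSO defines baseline for bidirectional curve fitting.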

CD40, CD40 (gene 958) [14] = test: BSK_SAg_CD40: BioMAP Diversity Plus: SAg Assay for CD40 Biomarker Activity (AID 2283088); details: primary human HUVEC with PBMC; actives raise or lower the signal
Outline: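 Endpoint derived by fitting increases or decreases versus DMSO controls. CD40 is detected by fluorescence ELISA in a human vascular co-culture of endothelium and PBMC at 24 h.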

CD69, CD69 (gene 969) = test: BSK_SAg_CD69: BioMAP Diversity Plus: SAg Assay for CD69 Biomarker Activity (AID 2283089); details: primary human HUVEC with PBMC; actives raise or lower the signal
Outline: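 ELISA, fluorescence read-out: CD69 on human umbilical vein endothelial cell + PBMC co-culture, 24 h post-dosing. Gain or loss of signal fitted bidirectionally against DMSO baseline.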

[15] = read-out: Monocyte Chemoattractant Protein-1 (MCP1), CCL2 (gene 6347); test: BSK_SAg_MCP1: BioMAP Diversity Plus: SAg Assay for Monocyte Chemoattractant Protein-1 (MCP1) Biomarker Activity (AID 2283090); details: primary human HUVEC with PBMC; actives raise or lower the signal
Outline: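 Values derive from bidirectional fitting of ELISA-measured MCP1 against DMSO controls. Readings were taken 24 h after dosing human vascular endothelial cells co-cultured with peripheral blood mononuclear cells under superantigen stimulation.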

[16] = read-out: E-selectin (Homo sapiens) (UniProt P16581); test: BSK_SAg_Eselectin: BioMAP Diversity Plus: SAg Assay for Eselectin Biomarker Activity (AID 2283091); details: primary human HUVEC with PBMC; actives raise or lower the signal
Outline: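 Endpoint values derive from bidirectional fitting relative to DMSO, using ELISA-measured E-selectin in a human vascular co-culture (umbilical vein endothelium plus PBMC) sampled 24 h after dosing.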

[17] = read-out: Monokine induced gamma interferon (MIG), CXCL9 (gene 4283); test: BSK_SAg_MIG: BioMAP Diversity Plus: SAg Assay for Monokine induced gamma interferon (MIG) Biomarker Activity (AID 2283092); details: primary human HUVEC with PBMC; actives raise or lower the signal
Outline: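 ELISA readout of MIG/CXCL9; primary human umbilical vein endothelial cells co-cultured with peripheral blood mononuclear cells; 24 h post-dose; gain/loss fit vs DMSO baseline.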

[18] = BSK_SAg_PBMCCytotoxicity: PBMC Cytotoxicity Assessment in the BioMAP Diversity Plus: SAg Assay (AID 2283093); details: primary human HUVEC with PBMC;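 also: PBMC viability measured as Alamar Blue reduction fluorescence at 546/580 nm; fitted both ways against DMSO so a hit may be loss or gain of signal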
Outline: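 Alamar Blue reduction (6 h, ex/em 546/580 nm) read after 90 h culture of PBMC pre-dosed 1 h then stimulated with SEB plus TSST-1, 20 ng/mL each. Gain or loss of signal fitted relative to DMSO.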

Measured: outcome

Sequence of E-selectin (Homo sapiens) (P16581 whole entry, looked up): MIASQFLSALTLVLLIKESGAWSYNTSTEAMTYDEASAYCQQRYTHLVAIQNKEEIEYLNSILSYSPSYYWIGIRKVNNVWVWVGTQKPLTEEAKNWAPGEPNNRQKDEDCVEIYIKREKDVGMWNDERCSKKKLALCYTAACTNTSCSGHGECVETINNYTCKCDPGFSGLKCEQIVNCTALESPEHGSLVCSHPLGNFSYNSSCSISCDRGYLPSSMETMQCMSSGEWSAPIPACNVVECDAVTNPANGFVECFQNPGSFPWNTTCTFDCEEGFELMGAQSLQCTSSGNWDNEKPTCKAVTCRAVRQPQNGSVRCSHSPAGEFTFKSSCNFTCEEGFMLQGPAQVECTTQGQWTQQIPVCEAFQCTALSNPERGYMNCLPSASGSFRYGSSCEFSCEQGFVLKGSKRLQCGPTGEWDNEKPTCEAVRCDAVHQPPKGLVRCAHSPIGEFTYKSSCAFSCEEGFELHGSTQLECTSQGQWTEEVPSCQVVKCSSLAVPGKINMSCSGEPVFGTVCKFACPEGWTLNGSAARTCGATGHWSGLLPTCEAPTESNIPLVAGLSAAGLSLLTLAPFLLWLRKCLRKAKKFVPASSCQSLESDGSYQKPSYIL
Sequence of Tumor necrosis factor (Homo sapiens) (P01375 whole entry, looked up): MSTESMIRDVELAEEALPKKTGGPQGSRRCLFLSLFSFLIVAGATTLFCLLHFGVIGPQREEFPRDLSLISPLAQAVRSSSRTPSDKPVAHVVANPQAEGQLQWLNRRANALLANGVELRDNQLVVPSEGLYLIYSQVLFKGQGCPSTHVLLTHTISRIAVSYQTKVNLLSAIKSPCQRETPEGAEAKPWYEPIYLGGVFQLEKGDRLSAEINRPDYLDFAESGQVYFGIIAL

Cc1ccc([N+](=O)[O-])cc1
inactive: all assays above

CN(C)c1ccccc1
inactive: all assays above

CCCCCCCCOC(=O)c1ccc(C(=O)OCCCCCCCC)c(C(=O)OCCCCCCCC)c1
inactive: all assays above

CCCCC(CC)COC(=O)c1ccc(C(=O)OCC(CC)CCCC)c(C(=O)OCC(CC)CCCC)c1 (centres undefined)
not listed: [13]
inactive: all other assays above

CC(C)(C)OOC(=O)c1ccccc1
not listed: CD40, CD40 (gene 958) [14] | [16]
inactive: all other assays above

C[N+](C)(C)CC1CO1 (centres undefined)
not listed: [16]
inactive: all other assays above

CC(C)N(Cc1ccccc1)C(=O)C(C)(C)C
not listed: [16]
inactive: all other assays above

CCC12COCN1COC2
not listed: [13]
inactive: all other assays above

Clc1ccc(Cl)c(Cl)c1
not listed: [13]
inactive: all other assays above

CCCCCCCCCCCCCN1CC(C)OC(C)C1 (centres undefined)
not listed: [16]
inactive: all other assays above

Cc1ccc(N)cc1
not listed: [16]
inactive: all other assays above

CN(C)[C@@H]1C(=O)C(C(N)=O)=C(O)[C@@]2(O)C(=O)C3=C(O)c4c(O)cccc4[C@@](C)(O)[C@H]3C[C@@H]12
not listed: [16]
inactive: all other assays above

CCOc1cccc(C2(N3CCN(c4ccccc4)CC3)CCC(C)CC2)c1 (centres undefined)
not listed: [13]
inactive: all other assays above
